Measurements from the supplement of paper PMC11732987, “Enantioselective OTUD7B fragment discovery through chemoproteomics screening and high-throughput optimisation” (Communications Chemistry, 2025).

Columns and labels:
Test in all cases: log2 ratio of Biotin-Ahx-Ub-VS probe labelling (fragment/DMSO); higher = less target engagement (more negative = stronger competition), active = hit call of the paper (q ≤ 0.05, log2 ratio ≤ -1)
Settings in all cases: compound concentration: 200 uM; treatment time: 3 h
USP19 = biological target: T1, USP19 (UniProt O94966)
T1 sequence (whole entry): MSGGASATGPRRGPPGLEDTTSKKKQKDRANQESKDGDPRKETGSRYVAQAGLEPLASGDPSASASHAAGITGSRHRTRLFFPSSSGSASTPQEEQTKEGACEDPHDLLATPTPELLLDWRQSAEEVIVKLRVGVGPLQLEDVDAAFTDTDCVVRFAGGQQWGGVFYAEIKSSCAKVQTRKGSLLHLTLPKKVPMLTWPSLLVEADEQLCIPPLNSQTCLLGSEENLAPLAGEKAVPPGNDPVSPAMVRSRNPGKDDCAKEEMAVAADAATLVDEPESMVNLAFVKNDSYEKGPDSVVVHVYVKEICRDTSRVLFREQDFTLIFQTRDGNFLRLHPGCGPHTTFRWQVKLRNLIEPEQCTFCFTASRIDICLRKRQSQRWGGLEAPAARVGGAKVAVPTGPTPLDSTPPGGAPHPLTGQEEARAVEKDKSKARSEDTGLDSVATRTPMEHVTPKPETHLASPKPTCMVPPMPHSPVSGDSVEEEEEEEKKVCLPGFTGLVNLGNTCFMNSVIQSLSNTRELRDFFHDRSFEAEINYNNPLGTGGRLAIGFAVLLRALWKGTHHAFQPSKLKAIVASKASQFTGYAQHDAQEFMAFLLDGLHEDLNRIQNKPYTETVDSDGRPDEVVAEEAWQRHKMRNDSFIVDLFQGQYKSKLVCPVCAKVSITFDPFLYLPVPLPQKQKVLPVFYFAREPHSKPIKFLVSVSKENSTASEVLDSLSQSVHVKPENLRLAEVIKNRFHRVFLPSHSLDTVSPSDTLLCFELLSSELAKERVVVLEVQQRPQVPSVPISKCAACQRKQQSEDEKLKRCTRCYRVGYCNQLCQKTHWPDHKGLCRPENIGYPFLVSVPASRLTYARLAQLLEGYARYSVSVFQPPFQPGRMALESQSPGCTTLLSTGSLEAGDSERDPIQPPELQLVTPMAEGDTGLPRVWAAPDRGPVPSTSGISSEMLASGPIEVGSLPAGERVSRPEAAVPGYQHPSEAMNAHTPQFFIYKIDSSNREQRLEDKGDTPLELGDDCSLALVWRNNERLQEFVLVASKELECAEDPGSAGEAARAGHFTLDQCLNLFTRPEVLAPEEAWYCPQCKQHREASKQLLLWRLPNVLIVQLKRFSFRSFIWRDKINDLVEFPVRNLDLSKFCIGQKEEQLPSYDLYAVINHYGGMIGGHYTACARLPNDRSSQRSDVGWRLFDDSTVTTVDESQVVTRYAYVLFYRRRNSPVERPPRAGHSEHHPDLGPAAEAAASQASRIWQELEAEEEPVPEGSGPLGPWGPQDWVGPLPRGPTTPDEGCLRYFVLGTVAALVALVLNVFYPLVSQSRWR
Method in brief: (§1)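 Each value is an average log2 ratio of fragment to vehicle, tested by unpaired t-test. The underlying Spectronaut label-free quantities were global-median-normalised, and only proteins with ≥2 unique peptides were included. Triplicate HEK293T lysate samples (495 µg) were exposed to fragment at 200 µM or vehicle for 3 h, then to Biotin-Ahx-Ub-VS at 0.5 µM final for 1 h, before NeutrAvidin enrichment of labelled DUBs, LysC and trypsin digestion, and diaPASEF LC-MS/MS.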

USP22 = biological target: T2, USP22 (UniProt Q9UPT9)
T2 sequence (whole entry): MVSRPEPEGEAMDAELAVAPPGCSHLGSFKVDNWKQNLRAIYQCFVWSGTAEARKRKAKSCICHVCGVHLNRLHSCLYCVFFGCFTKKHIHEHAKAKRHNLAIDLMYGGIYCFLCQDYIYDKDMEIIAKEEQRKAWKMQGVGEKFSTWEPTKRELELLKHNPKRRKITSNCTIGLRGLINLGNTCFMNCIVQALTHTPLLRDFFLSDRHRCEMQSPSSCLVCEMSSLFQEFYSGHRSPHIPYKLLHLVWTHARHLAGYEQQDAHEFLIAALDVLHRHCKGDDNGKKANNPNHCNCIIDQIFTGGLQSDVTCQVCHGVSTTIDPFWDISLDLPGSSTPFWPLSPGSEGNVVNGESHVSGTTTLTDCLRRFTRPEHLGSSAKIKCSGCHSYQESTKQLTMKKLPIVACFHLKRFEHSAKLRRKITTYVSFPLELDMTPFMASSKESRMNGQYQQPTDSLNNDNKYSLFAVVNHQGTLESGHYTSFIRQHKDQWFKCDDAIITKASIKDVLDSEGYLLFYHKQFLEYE
Method in brief: as §1

USP24 = USP24 (UniProt Q9UPU5)
Method in brief: as §1

USP25 = biological target: T3, USP25 (UniProt Q9UHP3)
T3 sequence (whole entry): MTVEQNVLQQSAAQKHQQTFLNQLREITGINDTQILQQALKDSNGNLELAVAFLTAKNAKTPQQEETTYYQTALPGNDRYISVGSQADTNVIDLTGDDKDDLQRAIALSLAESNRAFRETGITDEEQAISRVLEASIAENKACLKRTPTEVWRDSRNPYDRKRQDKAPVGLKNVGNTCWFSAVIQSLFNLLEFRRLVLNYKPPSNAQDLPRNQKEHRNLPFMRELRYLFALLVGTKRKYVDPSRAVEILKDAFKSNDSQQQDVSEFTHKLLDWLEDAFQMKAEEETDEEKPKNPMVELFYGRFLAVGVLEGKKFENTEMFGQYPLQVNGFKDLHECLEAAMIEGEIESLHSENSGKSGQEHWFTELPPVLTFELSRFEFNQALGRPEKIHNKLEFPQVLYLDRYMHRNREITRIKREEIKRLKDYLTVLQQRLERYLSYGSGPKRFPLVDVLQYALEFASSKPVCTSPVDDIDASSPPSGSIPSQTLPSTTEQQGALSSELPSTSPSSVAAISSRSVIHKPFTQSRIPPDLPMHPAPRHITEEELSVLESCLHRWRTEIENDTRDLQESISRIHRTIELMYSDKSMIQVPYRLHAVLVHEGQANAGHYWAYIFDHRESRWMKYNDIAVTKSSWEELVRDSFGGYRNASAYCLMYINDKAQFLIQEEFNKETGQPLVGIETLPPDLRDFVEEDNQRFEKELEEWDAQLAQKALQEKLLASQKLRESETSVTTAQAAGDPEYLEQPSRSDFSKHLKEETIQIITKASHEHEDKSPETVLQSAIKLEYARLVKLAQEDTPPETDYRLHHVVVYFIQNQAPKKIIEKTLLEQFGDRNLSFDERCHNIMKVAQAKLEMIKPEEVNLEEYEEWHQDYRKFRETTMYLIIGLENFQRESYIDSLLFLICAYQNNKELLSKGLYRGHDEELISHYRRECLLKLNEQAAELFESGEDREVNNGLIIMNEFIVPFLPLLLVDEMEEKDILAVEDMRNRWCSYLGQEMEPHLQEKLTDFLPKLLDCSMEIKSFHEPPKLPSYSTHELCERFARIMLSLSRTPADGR
Method in brief: as §1

USP28 = biological target: T4, USP28 (UniProt Q96RU2)
T4 sequence (whole entry): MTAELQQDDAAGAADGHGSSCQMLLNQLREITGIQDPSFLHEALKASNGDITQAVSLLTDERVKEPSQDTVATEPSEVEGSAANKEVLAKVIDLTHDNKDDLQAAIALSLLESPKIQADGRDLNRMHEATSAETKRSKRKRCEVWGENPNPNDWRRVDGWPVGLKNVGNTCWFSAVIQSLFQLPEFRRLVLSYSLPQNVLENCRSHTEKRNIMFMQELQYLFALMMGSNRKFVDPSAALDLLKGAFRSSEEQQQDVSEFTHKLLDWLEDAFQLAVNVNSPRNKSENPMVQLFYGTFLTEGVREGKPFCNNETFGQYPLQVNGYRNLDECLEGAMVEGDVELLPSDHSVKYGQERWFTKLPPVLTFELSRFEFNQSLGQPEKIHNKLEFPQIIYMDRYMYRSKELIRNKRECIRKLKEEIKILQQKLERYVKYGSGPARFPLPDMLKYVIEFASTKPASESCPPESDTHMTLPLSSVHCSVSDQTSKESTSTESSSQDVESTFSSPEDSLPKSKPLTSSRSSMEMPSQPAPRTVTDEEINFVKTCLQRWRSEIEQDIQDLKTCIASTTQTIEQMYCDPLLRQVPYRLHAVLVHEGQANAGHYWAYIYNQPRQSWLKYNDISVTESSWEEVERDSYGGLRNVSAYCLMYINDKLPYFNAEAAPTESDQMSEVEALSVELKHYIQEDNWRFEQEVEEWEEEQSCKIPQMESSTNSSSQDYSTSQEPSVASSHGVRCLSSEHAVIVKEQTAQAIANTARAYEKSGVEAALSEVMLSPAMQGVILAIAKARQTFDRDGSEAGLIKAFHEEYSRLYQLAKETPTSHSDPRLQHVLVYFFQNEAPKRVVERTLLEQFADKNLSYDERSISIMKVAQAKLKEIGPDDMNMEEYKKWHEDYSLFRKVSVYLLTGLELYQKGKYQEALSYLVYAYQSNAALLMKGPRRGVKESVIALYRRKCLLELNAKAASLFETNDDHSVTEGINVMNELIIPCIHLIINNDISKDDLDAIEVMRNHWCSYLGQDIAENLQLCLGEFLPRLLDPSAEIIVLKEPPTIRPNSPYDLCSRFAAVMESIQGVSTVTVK
Method in brief: as §1

Measured: log2 ratio of Biotin-Ahx-Ub-VS probe labelling

Sequence of USP24 (Q9UPU5 whole entry): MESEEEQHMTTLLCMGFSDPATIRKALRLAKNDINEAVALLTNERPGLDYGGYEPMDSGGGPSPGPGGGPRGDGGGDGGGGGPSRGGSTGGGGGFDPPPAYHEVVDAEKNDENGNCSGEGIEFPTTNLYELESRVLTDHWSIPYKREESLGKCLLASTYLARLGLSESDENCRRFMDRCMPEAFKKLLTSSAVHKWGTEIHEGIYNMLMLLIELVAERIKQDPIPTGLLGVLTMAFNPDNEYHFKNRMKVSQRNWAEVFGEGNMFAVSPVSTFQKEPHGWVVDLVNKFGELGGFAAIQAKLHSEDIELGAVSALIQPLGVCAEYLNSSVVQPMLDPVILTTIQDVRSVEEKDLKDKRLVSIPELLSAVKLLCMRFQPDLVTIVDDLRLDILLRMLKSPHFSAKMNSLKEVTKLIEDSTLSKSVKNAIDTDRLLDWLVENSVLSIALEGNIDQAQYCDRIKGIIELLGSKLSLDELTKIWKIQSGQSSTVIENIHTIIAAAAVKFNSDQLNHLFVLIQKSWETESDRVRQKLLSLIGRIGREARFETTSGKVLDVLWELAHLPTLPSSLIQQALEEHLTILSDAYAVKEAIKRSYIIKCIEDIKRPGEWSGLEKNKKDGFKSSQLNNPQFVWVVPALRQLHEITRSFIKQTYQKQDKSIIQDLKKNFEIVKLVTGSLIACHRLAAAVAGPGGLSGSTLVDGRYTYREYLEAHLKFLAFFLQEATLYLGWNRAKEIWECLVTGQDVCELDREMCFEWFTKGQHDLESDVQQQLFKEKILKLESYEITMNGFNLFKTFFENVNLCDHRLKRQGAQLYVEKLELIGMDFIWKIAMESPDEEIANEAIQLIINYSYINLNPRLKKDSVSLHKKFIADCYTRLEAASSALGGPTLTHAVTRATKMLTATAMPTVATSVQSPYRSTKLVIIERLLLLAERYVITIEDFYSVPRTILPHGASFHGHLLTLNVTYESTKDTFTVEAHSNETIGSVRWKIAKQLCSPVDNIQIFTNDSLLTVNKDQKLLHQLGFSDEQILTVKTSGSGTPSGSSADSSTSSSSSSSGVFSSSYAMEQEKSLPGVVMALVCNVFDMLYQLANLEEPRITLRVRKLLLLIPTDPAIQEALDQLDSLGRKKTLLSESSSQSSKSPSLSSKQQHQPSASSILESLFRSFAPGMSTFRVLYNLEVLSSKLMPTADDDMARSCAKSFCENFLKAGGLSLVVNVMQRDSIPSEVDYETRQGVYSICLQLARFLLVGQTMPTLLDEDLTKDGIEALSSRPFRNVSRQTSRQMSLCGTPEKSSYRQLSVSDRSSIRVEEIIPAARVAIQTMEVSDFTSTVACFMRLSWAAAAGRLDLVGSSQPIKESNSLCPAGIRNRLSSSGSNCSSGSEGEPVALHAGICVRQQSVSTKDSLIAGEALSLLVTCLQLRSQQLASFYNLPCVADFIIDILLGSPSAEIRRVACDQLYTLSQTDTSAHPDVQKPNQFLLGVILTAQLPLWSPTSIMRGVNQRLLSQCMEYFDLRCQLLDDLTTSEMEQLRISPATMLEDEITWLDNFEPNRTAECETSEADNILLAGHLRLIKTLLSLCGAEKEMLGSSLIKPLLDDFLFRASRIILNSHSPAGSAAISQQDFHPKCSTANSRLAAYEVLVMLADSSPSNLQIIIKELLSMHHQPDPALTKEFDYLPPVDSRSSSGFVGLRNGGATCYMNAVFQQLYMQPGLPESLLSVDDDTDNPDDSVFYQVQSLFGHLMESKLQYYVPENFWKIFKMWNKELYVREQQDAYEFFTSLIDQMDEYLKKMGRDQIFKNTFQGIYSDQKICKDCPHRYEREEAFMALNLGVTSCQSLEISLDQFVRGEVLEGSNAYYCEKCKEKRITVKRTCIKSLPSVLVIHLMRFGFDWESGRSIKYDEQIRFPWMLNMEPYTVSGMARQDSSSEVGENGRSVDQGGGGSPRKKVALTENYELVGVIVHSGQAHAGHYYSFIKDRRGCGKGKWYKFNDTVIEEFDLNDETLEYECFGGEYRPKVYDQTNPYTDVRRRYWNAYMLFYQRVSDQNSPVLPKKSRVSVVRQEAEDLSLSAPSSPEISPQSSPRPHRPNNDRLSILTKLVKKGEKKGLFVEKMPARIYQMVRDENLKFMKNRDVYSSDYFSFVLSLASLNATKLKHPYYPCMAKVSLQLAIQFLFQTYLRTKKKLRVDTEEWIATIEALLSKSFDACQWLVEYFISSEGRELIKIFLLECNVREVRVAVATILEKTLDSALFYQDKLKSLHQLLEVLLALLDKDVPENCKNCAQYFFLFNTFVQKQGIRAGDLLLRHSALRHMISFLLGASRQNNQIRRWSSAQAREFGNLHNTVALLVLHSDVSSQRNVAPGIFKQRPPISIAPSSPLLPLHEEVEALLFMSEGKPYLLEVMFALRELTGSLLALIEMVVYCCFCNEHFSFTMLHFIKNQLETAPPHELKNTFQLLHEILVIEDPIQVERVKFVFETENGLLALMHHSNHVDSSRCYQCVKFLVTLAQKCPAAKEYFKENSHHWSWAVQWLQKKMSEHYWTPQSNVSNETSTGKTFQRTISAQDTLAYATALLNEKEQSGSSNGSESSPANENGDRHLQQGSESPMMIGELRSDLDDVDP

CS(=O)(=O)N1CCCN(C(=O)CCl)CC1
inactive: USP19 -0.0881 | USP22 0.0754 | USP24 -0.0413 | USP25 -0.243 | USP28 -0.549
